Test results published in PubChem BioAssay (NCI).
Several values for one entry are separate records, joined by “and”; a condition that tells them apart may be missing. Equal values may be shown once. Compounds without any hit were thinned out: in the full panel of roughly 83,000, 20% have a hit.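 Growth was measured after 48 h exposure to one concentration of compound in 96-well plates. Values under 10 count as active.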 Activity calls are given as the source filed them.

Test system: SW-620 colon
Experiment: NCI-60 one-dose screen, 48 h (100 = growth as untreated, 0 = no growth, -100 = all killed)
Conditions: 10 µM unless noted

Row | Structure (SMILES) | growth
1 | CN(C)C(=O)c1cc2cnc(Nc3ccc(-c4csc5c(=S)cc(N6CCOCC6)oc45)cc3)nc2n1C1CCCC1 | 4.89% (active)
2 | CN1CCN(c2ccc(/C=C/C(=O)c3ccc(O)cc3)cc2)CC1 | 99.5% (inactive)
3 | CC1(Cc2ccccc2)CC2=C(C(=O)O1)C(c1ccccc1)NC(=O)N2 (stereo unspecified) | 106% (inactive)
4 | COc1ccc(-c2nc(Cl)c3c(C)nn(-c4ccc(F)cc4)c3n2)cc1 | 103% (inactive)
5 | CCCCn1c(C(=O)c2c[nH]c3ccccc23)n[nH]c1=S | 101% (inactive)
6 | COc1ccc(/C=C2\COc3ccc(O)c(O)c3C2=O)c(OC)c1OC | 9.64% (active)
7 | C=C(CN1CC=CCC1)[C@@H]1CC[C@]2(COC(C)=O)CC[C@]3(C)[C@H](CC[C@@H]4[C@@]5(C)CC[C@H](O)C(C)(C)[C@@H]5CC[C@]43C)[C@@H]12 | 97.4% (inactive)
8 | O=[N+]([O-])c1ccc(S(=O)Cc2ccccc2)c([N+](=O)[O-])c1 (stereo unspecified) | -71.3% (active) and -38.1% (active)
9 | O=C(Cn1cc(CN2CCN(c3ccnc4cc(Cl)ccc34)CC2)nn1)Nc1cccc([N+](=O)[O-])c1 | 95% (inactive)
10 | Nc1n[nH]c2cccc(C#Cc3cccc(NC(=O)c4ccc(N5CCOCC5)c(C(F)(F)F)c4)c3)c12 | 21.5% (inactive)
11 | COC1=CC(=O)C(OC)=C(O)C1=O | 93.2% (inactive)
12 | CONC1=Nc2cc(NC(N)=NCc3ccccc3)c(N(C)C3CCCCC3)cc2OC1 | 75% (inactive)
13 | Fc1ccc(NC(c2ccc(F)cc2)C2CCN(CCCCc3ccccc3)CC2)cc1 (stereo unspecified) | 12.7% (inactive)
14 | COc1ccc2c(O)c(/C=C3\N=Nc4nc(C)ccc43)oc2c1CC1CCNCC1 | 38.9% (inactive)
15 | COc1ccc(C(=O)N/N=C/c2ccc(O)cc2O)cc1Nc1ccnc(C(F)(F)F)c1 | 35.8% (inactive)
16 | COc1ccc(-c2cc(-c3cc(OC)c(OC)c(OC)c3)c(C#N)c(=O)n2CCCCC(=O)O)cc1 | 98% (inactive)
17 | COc1cc(-c2[nH]ncc2Nc2ccc(Cl)cc2)cc(OC)c1OC | 82.6% (inactive)

Row | Structure (SMILES) | growth
18 | C/C(=C(\c1ccc(OCCN2CCOCC2)cc1)c1ccc(OC(=O)C2CCCCC2)cc1)c1ccc(Cl)cc1 | 96.6% (inactive)
19 | CCN(CC)CCOc1ccc(/C(=C(\Cl)c2ccccc2)c2ccccc2)cc1 | -55% (active)
20 | CSc1nnc(-c2cc3c([nH]c4ccccc43)c(-c3cccc(O)c3)n2)n1-c1ccc(C)cc1 | 30% (inactive)
21 | COc1ccc(/C(C)=C(\c2ccc(OCCN3CCCCCC3)cc2)c2ccc(OC(=O)C3CCCCC3)cc2)cc1 | -49.8% (active)
22 | N=C1/C(=C2\NC3C=CC=CC3S2)C(c2ccc(Cl)cc2)C2C(=O)N(c3ccccc3)C(=S)N12 (stereo unspecified) | 104% (inactive)
23 | Nc1nc(Nc2cccnc2)sc1C(=O)c1ccccc1F | 34.5% (inactive)
24 | COCCOc1cc2ncnc(N3CCN(S(=O)(=O)c4ccccc4Cl)CC3)c2cc1OCCOC | 79.9% (inactive)
25 | O=C1/C(=C/c2ccc(F)c(F)c2)CN(C(=O)C(Cl)Cl)C/C1=C\c1ccc(F)c(F)c1 | -67.6% (active)
26 | O=C([C@H]1C[C@H]1c1ccc(S(F)(F)(F)(F)F)cc1)N1CCN(c2cc(Cl)ccc2C(F)(F)F)CC1 | 95.9% (inactive)
27 | O=C(NNc1ccccc1)c1ncc[nH]1 | 60.7% (inactive)
28 | COc1cccc(C2C(C#N)=C(N)Oc3cc(OCCCCCC[P+](c4ccccc4)(c4ccccc4)c4ccccc4)ccc32)c1 (stereo unspecified) | -31.7% (active)
29 | CCOC(=O)N(O)c1ccc(/C=C/c2ccccc2)cc1 | 60.2% (inactive) and 46.6% (inactive)
30 | O=C(CCCOc1ccc(Br)cc1)Nc1ncc(Cc2ccc(F)cc2)s1 | 58.2% (inactive)
31 | O=C(O)C1C2CCC1C(O)C2 (stereo unspecified) | 107% (inactive) and 113% (inactive)
32 | C=C1CC[C@@H]2[C@](C)(COC(C)=O)[C@H](OC(C)=O)CC[C@@]2(C)[C@@H]1CC(Nc1ccc(S(=O)(=O)Nc2nccs2)cc1)C1=CCOC1=O (stereo partly specified) | -72.7% (active)
33 | Nc1nc(Nc2ccc(F)cc2)nn1C(=O)c1cc(Cl)ccc1Cl | 71.4% (inactive)

Test system: MCF7 breast
Experiment: as above
Conditions: 10 µM unless noted

Row | Structure (SMILES) | growth
34 | CN(C)C(=O)c1cc2cnc(Nc3ccc(-c4csc5c(=S)cc(N6CCOCC6)oc45)cc3)nc2n1C1CCCC1 | -5.27% (active)
35 | CN1CCN(c2ccc(/C=C/C(=O)c3ccc(O)cc3)cc2)CC1 | 89.7% (inactive)
36 | CCCCC(NC(=O)CN1C(=O)/C(=C/C(C)=C/c2ccccc2)SC1=S)C(=O)O (stereo unspecified) | 93.3% (inactive)
37 | CC1(Cc2ccccc2)CC2=C(C(=O)O1)C(c1ccccc1)NC(=O)N2 (stereo unspecified) | 105% (inactive)
38 | COc1ccc(-c2nc(Cl)c3c(C)nn(-c4ccc(F)cc4)c3n2)cc1 | 105% (inactive)
39 | CCCCn1c(C(=O)c2c[nH]c3ccccc23)n[nH]c1=S | 73.2% (inactive)
40 | COc1ccc(/C=C2\COc3ccc(O)c(O)c3C2=O)c(OC)c1OC | 14.8% (inactive)
41 | C=C(CN1CC=CCC1)[C@@H]1CC[C@]2(COC(C)=O)CC[C@]3(C)[C@H](CC[C@@H]4[C@@]5(C)CC[C@H](O)C(C)(C)[C@@H]5CC[C@]43C)[C@@H]12 | 90.4% (inactive)
42 | O=[N+]([O-])c1ccc(S(=O)Cc2ccccc2)c([N+](=O)[O-])c1 (stereo unspecified) | 41.1% (inactive) and 5.89% (active)
43 | O=C(Cn1cc(CN2CCN(c3ccnc4cc(Cl)ccc34)CC2)nn1)Nc1cccc([N+](=O)[O-])c1 | 89.1% (inactive)
44 | Nc1n[nH]c2cccc(C#Cc3cccc(NC(=O)c4ccc(N5CCOCC5)c(C(F)(F)F)c4)c3)c12 | 25.6% (inactive)
45 | COC1=CC(=O)C(OC)=C(O)C1=O | 91.5% (inactive)
46 | CONC1=Nc2cc(NC(N)=NCc3ccccc3)c(N(C)C3CCCCC3)cc2OC1 | 36.1% (inactive)
47 | Cc1ccc(NC(=O)c2ccc(CN3CCN(C)CC3)cc2)cc1Nc1nccc(-c2cccnc2)n1 | 91.9% (inactive) and 55.7% (inactive)
48 | Fc1ccc(NC(c2ccc(F)cc2)C2CCN(CCCCc3ccccc3)CC2)cc1 (stereo unspecified) | 5.18% (active)
49 | COc1ccc2c(O)c(/C=C3\N=Nc4nc(C)ccc43)oc2c1CC1CCNCC1 | 67.3% (inactive)
50 | COc1ccc(C(=O)N/N=C/c2ccc(O)cc2O)cc1Nc1ccnc(C(F)(F)F)c1 | 21.9% (inactive)
51 | COc1ccc(-c2cc(-c3cc(OC)c(OC)c(OC)c3)c(C#N)c(=O)n2CCCCC(=O)O)cc1 | 93.2% (inactive)
52 | COc1cc(-c2[nH]ncc2Nc2ccc(Cl)cc2)cc(OC)c1OC | 41.9% (inactive)

Row | Structure (SMILES) | growth
53 | Nc1ccc(S(=O)(=O)c2ccc(N)cc2)cc1 | 99.5% (inactive) and 104% (inactive)
54 | C/C(=C(\c1ccc(OCCN2CCOCC2)cc1)c1ccc(OC(=O)C2CCCCC2)cc1)c1ccc(Cl)cc1 | 79.8% (inactive)
55 | CCN(CC)CCOc1ccc(/C(=C(\Cl)c2ccccc2)c2ccccc2)cc1 | 16.2% (inactive) and 27.4% (inactive)
56 | CSc1nnc(-c2cc3c([nH]c4ccccc43)c(-c3cccc(O)c3)n2)n1-c1ccc(C)cc1 | 5.16% (active)
57 | COc1ccc(/C(C)=C(\c2ccc(OCCN3CCCCCC3)cc2)c2ccc(OC(=O)C3CCCCC3)cc2)cc1 | -23.6% (active)
58 | N=C1/C(=C2\NC3C=CC=CC3S2)C(c2ccc(Cl)cc2)C2C(=O)N(c3ccccc3)C(=S)N12 (stereo unspecified) | 94.1% (inactive)
59 | Nc1nc(Nc2cccnc2)sc1C(=O)c1ccccc1F | 9.37% (active)
60 | COCCOc1cc2ncnc(N3CCN(S(=O)(=O)c4ccccc4Cl)CC3)c2cc1OCCOC | 49.3% (inactive)
61 | O=C1/C(=C/c2ccc(F)c(F)c2)CN(C(=O)C(Cl)Cl)C/C1=C\c1ccc(F)c(F)c1 | -55.2% (active)
62 | O=C([C@H]1C[C@H]1c1ccc(S(F)(F)(F)(F)F)cc1)N1CCN(c2cc(Cl)ccc2C(F)(F)F)CC1 | 89.6% (inactive)
63 | O=C(NNc1ccccc1)c1ncc[nH]1 | 56.5% (inactive)
64 | COc1cccc(C2C(C#N)=C(N)Oc3cc(OCCCCCC[P+](c4ccccc4)(c4ccccc4)c4ccccc4)ccc32)c1 (stereo unspecified) | -39.2% (active)
65 | CCOC(=O)N(O)c1ccc(/C=C/c2ccccc2)cc1 | 8.37% (active) and 10.4% (inactive)
66 | CN(C)CCN1C(=O)c2c(c3c4ccccc4n4c3c3c2c2ccccc2n3C2CC(O)C(O)C4(C)O2)C1=O (stereo unspecified) | 6.41% (active)
67 | O=C(CCCOc1ccc(Br)cc1)Nc1ncc(Cc2ccc(F)cc2)s1 | 23.7% (inactive)
68 | COc1cc(NC2CCCCC2O)c2nc(-c3ccc(Cl)cc3)ccc2c1 (stereo unspecified) | 51.8% (inactive) and 59.4% (inactive)
69 | O=C(O)C1C2CCC1C(O)C2 (stereo unspecified) | 92% (inactive) and 97.8% (inactive)
70 | C=C1CC[C@@H]2[C@](C)(COC(C)=O)[C@H](OC(C)=O)CC[C@@]2(C)[C@@H]1CC(Nc1ccc(S(=O)(=O)Nc2nccs2)cc1)C1=CCOC1=O (stereo partly specified) | -21.3% (active)
71 | Nc1nc(Nc2ccc(F)cc2)nn1C(=O)c1cc(Cl)ccc1Cl | 48.8% (inactive)
